Here are results for 40 sequences from the supplement of paper PMC6555819.

This assay deals with VDR:RXRa (NR concentration 270 nM, RXRa partner concentration 90 nM). The assay is described as follows: PBM binding z-score (relative to random genomic background probes); higher = stronger binding; sequences stand for … in GC…GCGATTGACAGCGTAGAATGAAGG
The protocol:
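Protein-binding microarray (Agilent 4x180K custom design, double-stranded 60-nt probes: 5' GC cap, 34-nt variable region, 24-nt constant primer region; full probe sequence given). Purified or IVT nuclear receptor:RXRα heterodimers (3:1 NR:RXRα, mostly 270:90 nM) or homodimers were incubated for 1 h in PBS with 2% milk and no ligand, then detected with Alexa488 antibodies. Fluorescence from o1-orientation probes (~5 replicates averaged) was converted to z-scores against 500 random hg19 background probes. Variable regions are seed direct-repeat (DR0–DR5) sites, all their single-nucleotide variants and half-site ablations.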
Sequence ACTATTAGTTGAGACCAGGGCAACCGATAGGTTG returned a PBM binding z-score of -0.036.

AGAATGAGGTTACCAATGATCAGGGAAACGCTTG: the PBM binding z-score amounted to 1.18.

Regarding AATACAGGGTCAGCGTAGGCCAGAGTACGCACAG, the PBM binding z-score turned out to be 3.44.

With CCTATTAGTAGACCATAAGGGCAACCGAAGCTCG, the PBM binding z-score stood at 0.553.

In turn, CCTACTGGCCCATTCAGAGGTCATTGATCATATG returned a PBM binding z-score of 3.58.

On to CAAACTAGGTCAAAGTTCAAAGTCGAGCCAACCA, for which the PBM binding z-score is 6.12.

On to CGTCCAAGGTGATAGGAGGTCAGTGAAGACAGAT, for which the PBM binding z-score is 3.08.

Sequence GCTGCTAGGTCAACTGACGGTCAGCTAAAGCTCG came in with a PBM binding z-score of 1.88.

GCATATAGGTAATACAAGGTTAAAGTCCGATTGT registered a PBM binding z-score of 1.6.

As for CCTGCTAGGTCATGGTCAGCCAATCTACAGTATG, the PBM binding z-score was found to be 1.71.

Take CCTTACGGGTCACTGAAAGGTTATAGCATTTGGA: the PBM binding z-score is 4.52.

TCTTGTAGATCAGCTGGTTAAGAAAGCTGGCCAA: the PBM binding z-score was -0.152.

On to CCTATTAGTTGACCATAAGGGCAAGCGAAGCTCG, for which the PBM binding z-score amounted to 0.92.

AGAACGAGGGCAATGATTTGATAGCACGGGTGGC came in with a PBM binding z-score of 0.334.

As to ATCGAACGGTCGAAGGTGAGTATACCCACCCGAA, the PBM binding z-score is -0.202.

For the sequence TCATATAGGTAATACAGGTGACAGTCGGCATCTA, the PBM binding z-score worked out at 0.922.

The sequence ATATGTAGGTTAGCTGGGGTCACTCAGACTAGGC had a PBM binding z-score of 5.64.

In the case of GATGCTAGGTCAACTGATGGTCAGCTAAAGCTCG, the PBM binding z-score came to 1.69.

ACTAGCAGGCCAAGTTTGGCTCACTCAAACAAAG displayed a PBM binding z-score of -0.767.

Regarding AGAACGAGGGCAATGAGTTGCTAGCACGGGTGGC, the PBM binding z-score amounted to 3.91.

For the sequence GCTAGTTGGTCAGTAAAAGGTCAAACACCGGTCG, the PBM binding z-score is 4.29.

Sequence CATAGCAGGCCAGGGTCACTCAAGCATTTCGCTT displayed a PBM binding z-score of 2.92.

The sequence CCGACTGGGGCAAAGGTGACCATACTCAGTACGA gave a PBM binding z-score of 0.389.

Turning to ATCGAAAGGTCGAGGTGAGTATTGAGAAAGGGAA, the PBM binding z-score came to 2.46.

As to GCTAGTTGGTCAGTAGAAGGTCACACACCGGTCG, the PBM binding z-score amounted to 2.65.

Sequence CGATCTAGGTCATCCAGGACAGTGAATACATTGA gave a PBM binding z-score of 4.67.

As to TCTTGTAGATCAATAGAGGTTAAGATAGTGCGCT, the PBM binding z-score worked out at 1.65.

Take CAAACTATGTCACGAAAGGTCAAAGTCGAATGAC: the PBM binding z-score was found to be 5.07.

CAACCTAGGTCAGGGCCAGTATAGGAGGAACGTT: the PBM binding z-score was found to be 0.746.

As to ATATGTAGGTTAGCTGGGGTGATTCAGACTAGGC, the PBM binding z-score turned out to be 1.01.

The sequence TCTAGTTGGTCACGGAGGTCACATACGACGGGTA registered a PBM binding z-score of 5.92.

The sequence TAGCCTAGGTCATGTGGGCCAGTATAGTGTCGGC gave a PBM binding z-score of 2.62.

The sequence GCTAGCAGGCCATTTGGGTCACTCCATGACGGGC showed a PBM binding z-score of 0.513.

In turn, ATCTCTAGGAAAAGTTCAGTGAAAGATCGATAGA yielded a PBM binding z-score of 1.2.

In the case of CGAACTAGGTCACGGACAGTGAATCTCCGCACGC, the PBM binding z-score came out at 2.74.

AATACAGGGTCATCGTAGGCCCGAGTACGCACAG had a PBM binding z-score of 4.95.

Take AGAATGAGGTTATACGTAGATCAGGAAAGAAAGT: the PBM binding z-score came to 1.51.

Take ATCGAAAGGTCGTGAGGTGAGAATACAGAAAGGC: the PBM binding z-score came to 3.48.

In turn, TGTCAAAGTTCAAACGTAACGTAAGTATCCACAC returned a PBM binding z-score of 4.68.

In turn, AGAATGAGGTTACCAAAGATCCGGGAAACGCTTG gave a PBM binding z-score of 1.16.
